# Data published in PubChem BioAssay (NCATS).
# Results filed as inconclusive are left out. A call without a number means that no potency is given here. The source made the active and inactive calls. Unless noted, the call rests on the fitted dose curve; in most records, active means well fitted curve in the direction sought with a large enough effect; inconclusive means small, poorly fitted or top-dose-only effect, or another doubt; inactive means no such curve, though single readings can be large; an effect the other way counts as inactive or inconclusive.
# Key:
# [1] = target: Furin (Homo sapiens) (UniProt P09958); assay: Furin counterscreen qHTS for Zika virus inhibitors (AID 1347149); further: nearly all actives have a fitted effect of over 70% in size; further: potency means the concentration at half of the fitted maximal effect;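 on activity change, negative = inhibition: purified recombinant full-length human furin enzyme at 5 nM; fluorescence gain from furin cutting a BOC-RVRR-AMC peptide substrate over 15 min; top concentration of the series differs between compounds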
# Outline: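 Counterscreen measures cleavage of 2 microM BOC-RVRR-AMC, below its ~15 microM Km, by 5 nM full-length human furin at pH 7.0 after a 15-min compound preincubation. Inhibition derives from the 15-min fluorescence increase at 37C.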
# [2] = Confirmatory screen GU Rhodamine qHTS for Zika virus inhibitors qHTS (AID 1347157); further: nearly all actives have a fitted effect of over 70% in size; further: potency means the concentration at half of the fitted maximal effect
# Outline: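 Unlinked NS2B/NS3, 25 nM; Rhod110 peptide, 1.5 microM; compounds, up to 114 microM. Reaction run 15 min at RT in 10 mM Tris-HCl pH 8.0, 0.01% Tween 20; kinetic fluorescence change fitted with a 4-parameter Hill model.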
# [3] = Confirmatory screen NINDS Rhodamine qHTS for Zika virus inhibitors (AID 1347161); further: nearly all actives have a fitted effect of over 60% in size; further: potency means the concentration at half of the fitted maximal effect;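 on activity change, negative = inhibition: purified Zika NS2B-NS3 protease with linked NS2B cofactor domain and Rhodamine110 peptide substrate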
# Outline: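 Kinetic fluorescence (Ex 480 nm, Em 540 nm) over 15 min with 1.5 microM Rhodamine110 peptide and 25 nM linked protease.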
# [4] = Tertiary RLuc qRT-PCR qHTS assay for Zika virus inhibitors (AID 1347169); further: top concentration of the series differs between compounds; nearly all actives have a fitted effect of over 55% in size
# Outline: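 Orthogonal cell-based infection assay using recombinant ZIKV-RLuc (Cambodian) in Vero cells; compound added prior to virus at MOI 1-2. Incubation lasts 48-72 hrs at 37 degrees C before live-cell Renilla substrate is added and luminescence measured.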
# [5] = target: Calcium and integrin-binding protein 1 (Homo sapiens) (UniProt Q99828); assay: Primary qHTS for Identification of Calcium Integrin Binding Protein 1 (CIB1) Competitor (AID 1508620);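 further: GST tagged CIB1 binding a fluorescein labelled alphaIIb integrin peptide tracer; top concentration of the series differs between compounds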
# Outline: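 Fluorescence polarization competition: CIB1-GST (1 uM final) preincubated with compound 15 min at room temperature, then FITC-labeled alphaIIb peptide (100 nM final) added for another 15 min. Polarization read at Ex 480/Em 540.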
# [6] = ZIKV-mCherry secondary qHTS for Zika virus inhibitors (AID 1347158); further: top concentration of the series differs between compounds
# Outline: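 Read-out is percent infection: mCherry-positive Vero cells (nuclear-proximal intensity >450 RFU, 3 SD above negative controls) counted by high-content imaging of Hoechst-stained, PFA-fixed wells after 48-72 h with ZIKV-mCherry at MOI 1 and compound.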
# [7] = test system: Zika virus NS2B-NS3 protease (linked); assay: 384 well plate NINDS AMC confirmatory qHTS for Zika virus inhibitors (AID 1347163); further: nearly all actives have a fitted effect of over 50% in size; further: potency means the concentration at half of the fitted maximal effect;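 on activity change, negative = inhibition: linked protease at 5 30 or 60 nM final depending on run; fluorescence of AMC released from Ac-VKTGKR-AMC peptide cleaved by the protease; top concentration of the series differs between compounds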
# Outline: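 Enzyme (5, 30 or 60 nM final) first met test compounds for ~15 min. The AMC-tagged peptide Ac-VKTGKR-AMC followed at 30 microM. Fluorescence was then recorded at 25 min and scaled against no-enzyme and no-inhibitor wells.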
# [8] = test system: Zika virus NS2B-NS3 protease (linked construct); assay: 384 well plate NINDS Rhodamine confirmatory qHTS for Zika virus inhibitors (AID 1347164); further: nearly all actives have a fitted effect of over 65% in size; further: potency means the concentration at half of the fitted maximal effect; on activity change, negative = inhibition: top concentration of the series differs between compounds
# Outline: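 Compounds are incubated about 15 minutes with linked protease (5, 30 or 60 nM final). Rhodamine 110-tagged Ac-LKRR substrate (10 microM final) is added and fluorescence measured after 25 minutes.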
# [9] = target: Cytochrome P450 2C9 (Homo sapiens) (UniProt P11712); assay: Cytochrome P450 family 2 subfamily C member 9 (CYP2C9) small molecule antagonists: luciferase biochemical (cell-free) qHTS assay (AID 1645842; active means well fitted curve in the direction sought with a large enough effect in the repeat runs; an effect the other way counts as inactive or inconclusive; further: potency means the concentration at half of the fitted maximal effect; nearly all actives have a fitted effect of over 55% in size)
# Outline: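 P450-Glo CYP2C9 system: proluciferin substrate with enzyme in mix containing 0.4% BSA, 10 min at room temperature, then NADPH regeneration solution added and incubated 1 h at 37C. Detection reagent stopped reaction; luminescence read after 20 min as RLU.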
# [10] = target: Cytochrome P450 3A4 (Homo sapiens) (UniProt P08684); assay: qHTS Assay for Activators of Cytochrome P450 3A4 (AID 885); further: nearly all actives have a fitted effect of over 65% in size
# Outline: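 CYP3A4 activity: Luciferin-PPXE O-dealkylation, 25uM substrate, 200mM KPO4, RT throughout. Read-out is luciferase luminescence; higher values reflect activation.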
# [11] = qHTS Assay for Lipid Storage Modulators (AID 1519; calls by dose curve); conditions: Drosophila S3 cells, BODIPY lipid droplet/cell ratio, laser cytometry, cells loaded with oleic acid; for activity change, negative = inhibition: at 57.5 µM (top of the series)
# Outline: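 Cells seeded at 5,000 per well were treated with compounds over a concentration series and loaded with oleic acid (400 uM, as added). Lipid droplet fluorescence (488 nm excitation, 500-530 nm channel) was read by laser-scanning cytometry and normalized to 20 uM Triacsin C.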
# [12] = target: Cytochrome P450 3A4 (Homo sapiens) (UniProt P08684); assay: qHTS Assay for Inhibitors and Substrates of Cytochrome P450 3A4 (AID 884); further: nearly all actives have a fitted effect of over 50% in size
# Outline: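 Luminescent readout of luciferin produced by CYP3A4 (20 nM) dealkylation of Luciferin-PPXE, 25 uM (its KM). NADPH-driven reaction ran 60 min at RT after 10 min compound preincubation; data scaled to 57 uM ketoconazole as 100% inhibition.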
# [13] = Confirmation and Secondary Assay for Modulators of Hemoglobin Beta Chain Splicing at IVS2 654 locus (AID 910);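 further: per-well total GFP intensity by laser scanning cytometry after 2-day treatment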
# Outline: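 HeLa cells stably carrying EGFP interrupted by mutant beta-globin IVS2-654 intron (CMV-driven) were treated with compound for 2 days at 37C; corrected splicing was scored as total peak GFP intensity per well (488 nm excitation, 500-520 nm emission).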
# [14] = Confirmation and Secondary Assay for Modulators of Hemoglobin Beta Chain Splicing at IVS2 705 locus (AID 930);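 further: HeLa cells stably expressing the EGFP-705 splicing reporter; GFP fluorescence per well restored by corrected splicing of the IVS2-705 intron in EGFP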
# Outline: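 Fluorescence gain (488 nm laser, 500-520 nm PMT) reflects restored correct splicing of a mutant IVS2-705 intron inside EGFP in stably transfected HeLa cells after 2-day compound treatment.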
# [15] = target: Ubiquitin carboxyl-terminal hydrolase 1 (Homo sapiens) (UniProt O94782); assay: Inhibitors of USP1/UAF1: Pilot qHTS (AID 504865);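 further: rhodamine fluorescence freed from ubiquitin-rhodamine substrate followed over time; top concentration of the series differs between compounds; nearly all actives have a fitted effect of over 35% in size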
# Outline: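 Kinetic fluorescence assay: 1nM USP1/UAF1, 15 min compound preincubation, then 150nM Ub-Rho; 480/540 nm.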
# [16] = measured here: cell count channel max response
# [17] = measured here: lipid channel max response
# Chain of Calcium and integrin-binding protein 1 (Homo sapiens) (Q99828 whole entry, looked up): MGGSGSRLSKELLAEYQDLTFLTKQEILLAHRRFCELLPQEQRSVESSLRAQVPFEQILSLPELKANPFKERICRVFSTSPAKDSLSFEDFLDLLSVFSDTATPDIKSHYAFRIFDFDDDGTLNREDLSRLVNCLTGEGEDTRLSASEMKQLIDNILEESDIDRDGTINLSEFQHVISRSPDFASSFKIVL
# Chain of Furin (Homo sapiens) (P09958 whole entry, looked up): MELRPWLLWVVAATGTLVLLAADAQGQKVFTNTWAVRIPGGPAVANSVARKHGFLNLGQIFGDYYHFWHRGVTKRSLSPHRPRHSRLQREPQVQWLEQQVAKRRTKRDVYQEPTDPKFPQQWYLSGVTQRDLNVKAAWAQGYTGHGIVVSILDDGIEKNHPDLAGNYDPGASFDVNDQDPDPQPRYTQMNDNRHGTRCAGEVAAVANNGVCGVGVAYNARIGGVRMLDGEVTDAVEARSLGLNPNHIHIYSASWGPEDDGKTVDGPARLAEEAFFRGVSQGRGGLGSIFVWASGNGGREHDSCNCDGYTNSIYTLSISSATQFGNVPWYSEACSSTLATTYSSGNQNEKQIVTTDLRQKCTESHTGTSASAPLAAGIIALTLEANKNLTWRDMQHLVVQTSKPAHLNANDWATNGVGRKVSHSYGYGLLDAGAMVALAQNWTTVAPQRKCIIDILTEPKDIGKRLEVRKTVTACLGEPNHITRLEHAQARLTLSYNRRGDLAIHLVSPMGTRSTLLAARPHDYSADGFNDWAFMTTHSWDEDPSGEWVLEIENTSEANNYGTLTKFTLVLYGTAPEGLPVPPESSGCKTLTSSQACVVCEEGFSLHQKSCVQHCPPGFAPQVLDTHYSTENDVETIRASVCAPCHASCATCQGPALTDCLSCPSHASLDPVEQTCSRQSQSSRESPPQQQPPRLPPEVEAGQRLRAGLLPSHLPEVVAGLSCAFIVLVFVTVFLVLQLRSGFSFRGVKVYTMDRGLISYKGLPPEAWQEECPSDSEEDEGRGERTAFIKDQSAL
# Chain of Cytochrome P450 3A4 (Homo sapiens) (P08684 whole entry, looked up): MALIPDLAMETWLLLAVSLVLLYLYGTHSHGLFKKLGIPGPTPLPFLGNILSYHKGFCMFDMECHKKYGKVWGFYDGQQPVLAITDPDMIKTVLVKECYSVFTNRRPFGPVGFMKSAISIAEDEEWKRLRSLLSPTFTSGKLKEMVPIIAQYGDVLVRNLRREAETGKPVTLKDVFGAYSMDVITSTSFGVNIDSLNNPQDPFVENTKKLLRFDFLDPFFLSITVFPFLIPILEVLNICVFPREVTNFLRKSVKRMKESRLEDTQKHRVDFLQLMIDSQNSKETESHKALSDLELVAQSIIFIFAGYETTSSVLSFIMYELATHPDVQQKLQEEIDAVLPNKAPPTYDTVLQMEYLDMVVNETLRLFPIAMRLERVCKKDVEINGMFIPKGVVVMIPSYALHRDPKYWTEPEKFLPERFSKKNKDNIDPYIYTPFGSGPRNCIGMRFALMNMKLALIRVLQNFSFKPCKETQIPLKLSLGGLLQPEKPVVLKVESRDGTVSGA
# Chain of Ubiquitin carboxyl-terminal hydrolase 1 (Homo sapiens) (O94782 whole entry, looked up): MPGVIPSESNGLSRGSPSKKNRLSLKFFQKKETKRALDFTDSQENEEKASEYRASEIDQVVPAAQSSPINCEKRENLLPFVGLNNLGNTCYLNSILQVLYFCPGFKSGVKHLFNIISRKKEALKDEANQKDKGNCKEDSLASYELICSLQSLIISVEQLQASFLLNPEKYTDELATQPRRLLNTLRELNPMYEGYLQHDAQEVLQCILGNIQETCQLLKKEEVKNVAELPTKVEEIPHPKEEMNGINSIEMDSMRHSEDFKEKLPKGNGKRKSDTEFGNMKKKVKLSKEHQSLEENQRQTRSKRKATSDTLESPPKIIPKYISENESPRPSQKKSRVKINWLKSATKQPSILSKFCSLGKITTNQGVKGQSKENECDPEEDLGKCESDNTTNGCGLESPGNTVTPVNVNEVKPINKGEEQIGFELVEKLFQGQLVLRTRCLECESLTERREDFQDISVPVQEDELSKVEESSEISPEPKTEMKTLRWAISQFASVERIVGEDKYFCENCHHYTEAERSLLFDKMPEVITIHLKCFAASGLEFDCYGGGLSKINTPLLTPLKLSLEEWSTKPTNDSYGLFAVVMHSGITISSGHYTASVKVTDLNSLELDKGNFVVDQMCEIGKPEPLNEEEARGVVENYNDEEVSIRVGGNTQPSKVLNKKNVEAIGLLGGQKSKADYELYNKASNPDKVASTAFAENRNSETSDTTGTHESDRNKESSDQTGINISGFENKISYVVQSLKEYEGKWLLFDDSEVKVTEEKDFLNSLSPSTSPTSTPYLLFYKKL
# Chain of Cytochrome P450 2C9 (Homo sapiens) (P11712 whole entry, looked up): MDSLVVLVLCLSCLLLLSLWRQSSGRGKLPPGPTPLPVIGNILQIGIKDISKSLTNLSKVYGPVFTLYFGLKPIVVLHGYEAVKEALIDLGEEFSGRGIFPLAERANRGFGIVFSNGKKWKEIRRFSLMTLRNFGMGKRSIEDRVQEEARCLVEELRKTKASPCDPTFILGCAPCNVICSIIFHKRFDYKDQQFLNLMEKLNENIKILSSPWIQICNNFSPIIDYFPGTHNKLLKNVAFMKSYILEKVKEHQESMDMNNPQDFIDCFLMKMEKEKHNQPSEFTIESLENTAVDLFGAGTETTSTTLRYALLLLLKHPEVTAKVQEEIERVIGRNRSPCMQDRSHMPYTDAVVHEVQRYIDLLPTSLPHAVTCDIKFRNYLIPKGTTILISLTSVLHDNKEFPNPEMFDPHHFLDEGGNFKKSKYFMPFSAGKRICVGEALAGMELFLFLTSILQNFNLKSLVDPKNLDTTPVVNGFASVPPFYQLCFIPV
structure (smiles),measurement,setting,value
O=C(OCC#CCSc1nnc(-c2cccc3ccccc23)o1)c1ccc(Cl)c(C(F)(F)F)c1,Potency,[1],52.7 µM (active)
same,Potency,[2],25.1 µM (active)
same,Potency,[3],inactive
same,Potency,[4],inactive
O=C(OCC#CCSc1nnc(-c2ccccc2F)o1)c1ccc(F)cc1,Potency,[1],inactive
same,Potency,[2],inactive
same,Potency,[3],inactive
same,Potency,[4],inactive
same,outcome,[5],inactive
O=C(OCC#CCSc1nnc(-c2cccc3ccccc23)o1)c1ccc(F)cc1F,Potency,[1],46.9 µM (active)
same,Potency,[2],inactive
same,Potency,[3],inactive
same,Potency,[4],inactive
same,outcome,[5],inactive
Cc1ccc(-c2nnc(Nc3ccc(Br)cc3)c3ccccc23)cc1S(=O)(=O)NCc1nc2ccccc2[nH]1,Potency,[1],52.7 µM (active)
same,Potency,[6],inactive
same,Potency,[7],inactive
same,Potency,[8],inactive
same,Potency,[9],0.849 µM (active)
Fc1cc(C2=Nn3c(COc4ccc(Cl)cc4Cl)nnc3S/C2=C\c2ccc(-c3ccc(Cl)cc3)o2)c(Cl)cc1Cl,Potency,[1],inactive
same,Potency,[6],inactive
same,Potency,[7],158 µM (active)
same,Potency,[8],inactive
same,Potency,[4],inactive
O=C(O)COc1ccccc1C1Nc2ccccc2-c2nnc(SCc3ccc(Cl)cc3)nc2O1 (stereo not drawn),Potency,[1],inactive
same,Potency,[6],inactive
same,Potency,[7],316 µM (active)
same,Potency,[8],224 µM (active)
same,Potency,[4],inactive
COC(=O)c1c(NC(=O)c2cc3nc(-c4ccc(Br)cc4)cc(C(F)(F)F)n3n2)sc2c1CCCC2,Potency,[1],inactive
same,Potency,[2],inactive
same,Potency,[4],inactive
CCOC(=O)c1ccc(NC(=O)Cn2nnc(-c3ccc(C(F)(F)F)cc3)n2)cc1,Potency,[1],inactive
same,Potency,[2],inactive
same,Potency,[4],inactive
O=C1OCC2=C1C(c1cccc(Cl)c1)CC(=O)N2c1ccc(C(F)(F)F)cc1 (stereo not drawn),Potency,[1],inactive
same,Potency,[2],inactive
same,Potency,[4],inactive
O=C(Nc1cccc(C(=O)OCc2cc(=O)n3nc(C4CC4)sc3n2)c1)c1ccc(F)cc1,Potency,[1],inactive
same,Potency,[6],inactive
same,Potency,[3],31.6 µM (active)
same,Potency,[7],89.1 µM (active)
same,Potency,[4],inactive
COc1ccc(C(=O)Nc2cccc(C(=O)OCc3cc(=O)n4c5c(sc4n3)CCCC5)c2)cc1,Potency,[1],66.3 µM (active)
same,Potency,[2],inactive
same,Potency,[4],inactive
COc1ccc(-c2cc(=O)c3c(O)cc(O)c(-c4cc(-c5cc(=O)c6c(O)cc(O)cc6o5)ccc4OC)c3o2)cc1,Potency,[10],inactive
same,"activity change, negative = inhibition",[11],6.01% (inactive)
same,max response,[11]; [16],-20.7%
same,max response,[11]; [17],-15.6%
same,Potency,[1],inactive
same,Potency,[2],25.1 µM (active)
same,Potency,[7],112 µM (active)
same,Potency,[4],inactive
O=C(O)c1ccc(NS(=O)(=O)c2ccc(Cl)c(C(=O)Nc3ccccc3)c2)cc1,Potency,[1],inactive
same,Potency,[2],inactive
same,Potency,[4],inactive
O=C(COc1ccc(F)cc1)Nc1ccc(C(=O)OCc2cc(=O)n3nc(C4CC4)sc3n2)cc1,Potency,[1],inactive
same,Potency,[2],inactive
same,Potency,[4],inactive
CC(C)c1nn2c(=O)cc(COC(=O)c3ccc(NC(=O)CCc4ccccc4)cc3)nc2s1,Potency,[1],inactive
same,Potency,[2],inactive
same,Potency,[4],inactive
O=C(Nc1ccc(C(=O)OCc2cc(=O)n3c4c(sc3n2)CCCC4)cc1)c1ccc(Cl)cc1,Potency,[1],46.9 µM (active)
same,Potency,[2],inactive
same,Potency,[4],inactive
COc1ccc(S(=O)(=O)c2c(Nc3cccc(Cl)c3)sc(C(=O)c3ccccc3)c2N)cc1,Potency,[1],52.7 µM (active)
same,Potency,[2],inactive
same,Potency,[4],inactive
COc1ccc(/C=C(\C#N)c2nc(-c3cc4c(ccc5ccccc54)oc3=O)cs2)cc1O,Potency,[1],inactive
same,Potency,[6],inactive
O=c1oc2ccc3ccccc3c2cc1-c1nnc(Nc2cccc(C(F)(F)F)c2)s1,Potency,[1],inactive
same,Potency,[2],inactive
same,Potency,[4],inactive
O=C(CSc1nnc(-c2cccc([S+](=O)([O-])NC3CCCC3)c2)n1-c1ccc(F)cc1)Nc1ccc(C(=O)O)cc1,Potency,[1],inactive
same,Potency,[2],inactive
same,Potency,[4],inactive
O=C(O)c1ccc(-c2cc(C(F)(F)F)ccc2Cl)cc1,Potency,[1],inactive
same,Potency,[6],inactive
O=C(OCC#CCSc1nnc(-c2cccc3ccccc23)o1)c1ccc(OC(F)F)cc1,Potency,[1],41.8 µM (active)
same,Potency,[2],inactive
same,Potency,[3],inactive
same,outcome,[5],inactive
O=C(COc1ccccc1F)Nc1ccc(C(=O)OCc2cc(=O)n3nc(C4CC4)sc3n2)cc1,Potency,[1],inactive
same,Potency,[2],inactive
same,Potency,[4],inactive
CCOc1ccc(C(=O)Nc2ccccc2C(=O)OCc2cc(=O)n3nc(C4CC4)sc3n2)cc1,Potency,[1],inactive
same,Potency,[2],inactive
same,Potency,[4],inactive
CCCCc1nn2c(=O)cc(COC(=O)c3ccc(NC(=O)c4cccc(OC)c4)cc3)nc2s1,Potency,[1],41.8 µM (active)
same,Potency,[2],inactive
same,Potency,[4],inactive
O=C(OCC#CCSc1nnc(-c2cccc3ccccc23)o1)c1ccc(SC(F)(F)F)cc1,Potency,[1],52.7 µM (active)
same,Potency,[2],inactive
same,Potency,[4],inactive
same,outcome,[5],inactive
O=C(O)Cc1cc(I)c(Oc2cc(I)c(O)c(I)c2)c(I)c1,Potency,[12],inactive
same,outcome,[13],inactive
same,outcome,[14],inactive
same,"activity change, negative = inhibition",[11],3.04% (inactive)
same,max response,[11]; [16],12.2%
same,max response,[11]; [17],14.7%
same,Potency,[15],inactive
same,Potency,[1],inactive
same,Potency,[2],inactive
same,Potency,[4],inactive
COc1ccc(S(=O)(=O)c2c(O)c(C)cc(NS(=O)(=O)c3ccc(Cl)cc3)c2C(C)C)cc1,Potency,[1],inactive
same,Potency,[2],inactive
same,Potency,[4],inactive
CCOC(=O)c1cccc(NC(=O)CSc2ncc3c(n2)-c2ccc(Cl)cc2N(Cc2ccccc2)S3(=O)=O)c1,Potency,[1],inactive
same,Potency,[6],inactive
same,Potency,[3],44.7 µM (active)
same,Potency,[7],inactive
